Measured values as given in PubChem BioAssay AID1439 (NMMLSC, 2008).
The whole screen tested about 220,000 compounds, of which about 770 (0.35%) were called active. Another 15% or so got no clear call; they are omitted. The sample holds actives, similar compounds and a random draw of the others, so the mix is not that of the screen. Rule as the data show it: active = binding response below about 49% or above about 150%; inconclusive = no clear call, values can overlap the other calls; inactive = in between.

The molecules below were run against Guanine nucleotide-binding protein G(o) subunit alpha (Homo sapiens) (UniProt P09471) (assay: compounds changing RGS7 association with Galphao – biochemical, multiplexed bead flow cytometry, primary screen (AID 1439;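 also: fluorescent Galphao held in activated GDP-AlF4 state binding bead-coupled RGS7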)). Details: at 10 µM, actives lie on both sides.
Sequence of Guanine nucleotide-binding protein G(o) subunit alpha (Homo sapiens) (P09471 whole entry, looked up): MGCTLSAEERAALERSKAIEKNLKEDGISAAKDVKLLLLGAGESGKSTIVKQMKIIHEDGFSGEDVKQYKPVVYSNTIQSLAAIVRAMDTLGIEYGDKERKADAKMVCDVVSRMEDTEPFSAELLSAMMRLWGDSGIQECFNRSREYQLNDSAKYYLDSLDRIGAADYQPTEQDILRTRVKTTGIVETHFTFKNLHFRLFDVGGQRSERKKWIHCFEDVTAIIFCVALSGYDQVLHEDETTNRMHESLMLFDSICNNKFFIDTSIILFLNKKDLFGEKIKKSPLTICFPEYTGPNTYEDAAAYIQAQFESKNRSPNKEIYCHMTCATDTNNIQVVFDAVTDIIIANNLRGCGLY

Q: Which binding response (% of control) does the source give for `CSc1ccc(C(=O)C2CCCN(C(=O)c3ccc(C)nc3)C2)cc1` (stereo not drawn) here?
A: 96% (inactive)

Q: With `Cn1c(=O)c2c(n(Cc3ccccc3)c1=O)NC(=O)C2CC(=O)N1CCc2ccccc2C1` (stereo not drawn) as the molecule, how does the binding response (% of control) read?
A: 13.5% [inhibitor] (active)

Q: Which binding response (% of control) does the source give for `O=C(CSc1ccc2nnc(-c3ccccc3)n2n1)N1CCCc2ccccc21` here?
A: 207% (active)

Q: Which binding response (% of control) does the source give for `CN(C)CCN=c1cc(-c2ccccc2)oc2ccc(Cl)cc12` here?
A: 155% (active)

Q: How did the binding response (% of control) turn out when `CSc1ccc(CN2C(=O)NC3(CCCCCC3)C2=O)cc1` was run?
A: 219% (active)

Q: For `Cc1ccc(S(=O)(=O)CC(=O)Nc2c(C)n(C)n(-c3ccccc3)c2=O)cc1`, which binding response (% of control) is on record?
A: 95.9% (inactive)

Q: For `COc1ccc(CC(=O)N/N=C(\C)c2ccccn2)cc1`, which binding response (% of control) is on record?
A: 93.4% (inactive)

Q: Which binding response (% of control) does the source give for `O=C(NCC1COc2ccccc2O1)C1(c2ccccc2)CCCC1` (stereo not drawn) here?
A: 103% (inactive)

Q: For `O=C(OCC1O[C@@H](OC(=O)c2cc(O)c(O)c(O)c2)[C@@H](OC(=O)c2cc(O)c(O)c(O)c2)[C@@H](OC(=O)c2cc(O)c(O)c(O)c2)[C@@H]1OC(=O)c1cc(O)c(O)c(O)c1)c1cc(O)c(O)c(O)c1` (stereo partly drawn), which binding response (% of control) is on record?
A: 20.5% [inhibitor] (active)

Q: `CCOC(=O)C1C(c2ccc(Cl)cc2)NC(=S)NC1(O)C(F)(F)F` (stereo not drawn) was tested. Which binding response (% of control) did it give?
A: 103% (inactive)

Q: `Cc1c(NC(=O)c2coc(=O)c(Br)c2)c(=O)n(-c2ccccc2)n1C` was tested. Which binding response (% of control) did it give?
A: 101% (inactive)

Q: For `COCCCN1C(=O)C(=O)/C(=C(/O)c2ccc3c(c2)CC(C)O3)C1c1cccnc1` (stereo not drawn), which binding response (% of control) is on record?
A: 93.5% (inactive)

Q: For `COC(=O)Cn1cc(/C=C/[N+](=O)[O-])c2ccccc21`, which binding response (% of control) is on record?
A: 102% (inactive)

Q: `CCOC(=O)CSc1nc2c(sc(=S)n2CCc2ccccc2)c(=O)n1Cc1ccco1` was tested. Which binding response (% of control) did it give?
A: 113% (inactive)

Q: Which binding response (% of control) does the source give for `O=C(CN1C(=O)NC2(CCCCCC2)C1=O)NC1CC1` here?
A: 123% (inactive)

Q: With `CCOCCCNCc1ccc(OCc2ccc(F)cc2)c(OC)c1` as the molecule, how does the binding response (% of control) read?
A: 103% (inactive)

Q: `Cc1ccc(S(=O)(=O)N(C)CC(=O)NC2CCCC2)cc1` was tested. Which binding response (% of control) did it give?
A: 98.3% (inactive)

Q: Which binding response (% of control) does the source give for `CC(=O)NC1C(OCc2ccccc2)OC(COC(C)=O)C(OC(C)=O)C1OC(C)=O` (stereo not drawn) here?
A: 99.5% (inactive)

Q: `Cc1cccc(N2CCN(Cc3c(C)n(C)n(-c4ccccc4)c3=O)CC2)c1C` was tested. Which binding response (% of control) did it give?
A: 103% (inactive)

Q: For `Cc1ccc(N=Nc2c(C)[nH]n(-c3ccccc3)c2=O)cc1`, which binding response (% of control) is on record?
A: 100% (inactive)

Q: `CN(C)CCn1c(=S)[nH]c2ccc(Cl)cc2c1=O` was tested. Which binding response (% of control) did it give?
A: 97.9% (inactive)

Q: Which binding response (% of control) does the source give for `Cc1ccc(S(=O)(=O)/N=C(/Nc2ccc3[nH]c(=O)[nH]c3c2)c2ccccc2)cc1` here?
A: 104% (inactive)

Q: With `CC(C)N1CCC(N2CCN(Cc3cccnc3)CC2CCO)CC1` (stereo not drawn) as the molecule, how does the binding response (% of control) read?
A: 100% (inactive)

Q: Which binding response (% of control) does the source give for `Cc1cc(C)n(CCNCc2c(C(=O)N3C[C@@H](C)O[C@@H](C)C3)nc3ccc(Cl)cn23)n1` here?
A: 98.3% (inactive)

Q: With `Cc1cc(NC(=O)COc2ccc(Cl)cc2Cl)n(CCC#N)n1` as the molecule, how does the binding response (% of control) read?
A: 93.9% (inactive)

Q: How did the binding response (% of control) turn out when `CCC(=O)N1CCC(C(N)=O)(N2CCCCC2)CC1` was run?
A: 161% (active)

Q: How did the binding response (% of control) turn out when `CCOC(=O)c1sc(/N=C/C2=C(O)CC(C)(C)CC2=O)c(C(=O)OCC)c1C` was run?
A: 107% (inactive)

Q: Which binding response (% of control) does the source give for `Cc1cc(C)cc(N(C(C)C(=O)Nc2c(C)n(C)n(-c3ccccc3)c2=O)S(C)(=O)=O)c1` (stereo not drawn) here?
A: 101% (inactive)

Q: Which binding response (% of control) does the source give for `Cc1ccc(NC(=O)NCC(c2cccnc2)N2CCOCC2)cc1` (stereo not drawn) here?
A: 100% (inactive)

Q: How did the binding response (% of control) turn out when `CC(=O)c1ccc(NC(=O)CSC(=S)N2CCCC2)cc1` was run?
A: 102% (inactive)

Q: How did the binding response (% of control) turn out when `O=C(Nc1cccc(Cl)c1N1CCOCC1)c1ccc2c(c1)OCCO2` was run?
A: 108% (inactive)

Q: For `COc1cccc(C2c3[nH]c4ccccc4c3CCN2Cc2cccc(C)n2)c1` (stereo not drawn), which binding response (% of control) is on record?
A: 102% (inactive)

Q: Which binding response (% of control) does the source give for `CN(CCc1ccccn1)C(=O)CCC1CCCN(Cc2ccccc2OC(F)F)C1` (stereo not drawn) here?
A: 102% (inactive)

Q: How did the binding response (% of control) turn out when `Cc1nc2ccccc2c(C)c1C(=O)c1ccc(F)cc1` was run?
A: 97.5% (inactive)

Q: `CCOc1ccccc1NC(=O)c1cc(S(=O)(=O)N2CCC3(CC2)OCCO3)ccc1F` was tested. Which binding response (% of control) did it give?
A: 15.2% [inhibitor] (active)

Q: `CCn1c(=N)n(CC(=O)c2cccc(OC)c2)c2ccccc21` was tested. Which binding response (% of control) did it give?
A: 96.8% (inactive)

Q: For `O=C(COc1ccc(Cl)cc1)N1CCN(c2cccc(C(F)(F)F)c2)CC1`, which binding response (% of control) is on record?
A: 104% (inactive)

Q: How did the binding response (% of control) turn out when `Cc1cccc2c1N(CCOc1ccccc1)C(=O)C2=O` was run?
A: 86.4% (inactive)

Q: Which binding response (% of control) does the source give for `CCOC(=O)c1[nH]cnc1C(=O)Nc1ccccc1C` here?
A: 100% (inactive)

Q: For `COc1cc(/C=C/C(=O)N2c3ccccc3Sc3ccc(C(F)(F)F)cc32)cc(OC)c1OC`, which binding response (% of control) is on record?
A: 104% (inactive)

Q: How did the binding response (% of control) turn out when `Cc1ccc(Cn2ccc(NC(=O)C3C4CCC(C4)C3C(=O)O)n2)cc1` (stereo not drawn) was run?
A: 99.7% (inactive)

Q: Which binding response (% of control) does the source give for `O=C(NC1CC1)c1cccc(Br)c1` here?
A: 102% (inactive)

Q: For `CN(C)c1ccc(/C=N/NC(=O)C(O)c2ccc(Br)cc2)cc1` (stereo not drawn), which binding response (% of control) is on record?
A: 101% (inactive)

Q: For `CN(C)c1ccc2c(=O)[nH][nH]c(=O)c2c1`, which binding response (% of control) is on record?
A: 104% (inactive)

Q: How did the binding response (% of control) turn out when `COc1ccc(CCC(=O)OCC(=O)Nc2ccc(C)c(S(=O)(=O)N(C)C)c2)cc1` was run?
A: 45.2% [inhibitor] (active)

Q: For `CC(C)(C)CN1CCNC(=O)C1CC(=O)NC1Cc2ccccc2C1` (stereo not drawn), which binding response (% of control) is on record?
A: 85.9% (inactive)

Q: `CC(C)(O)C#Cc1ccc(C(=O)N2CCC(C(N)=O)(N3CCCCC3)CC2)cc1` was tested. Which binding response (% of control) did it give?
A: 101% (inactive)

Q: `Cn1c(SCC(=O)N2CCCc3ccccc32)nc2ccccc2c1=O` was tested. Which binding response (% of control) did it give?
A: 96.4% (inactive)
